Measured values as given in PubChem BioAssay.
Inconclusive results are not listed. The source made the active and inactive calls. Unless noted, the rule behind the calls is not given here.

Columns and labels:
[1] = molecular target: ATP-dependent translocase ABCB1 (Homo sapiens) (UniProt P08183); assay: P-glycoprotein substrate transport blockade – cell-based (AID 377; in the data active = fluorescence slope change above about 50%); details: MDR1-expressing cells, fluorescent substrate accumulation slope; stronger effect = higher value; concentration not given here
[2] = test system: Hepatitis C virus NS3 helicase; assay: blockers of NS3h binding to ssDNA – biochemical, fluorescence polarization, LOPAC1280 library, primary screen (AID 687035; in the data active = inhibition above about 37%); details: Purified HCV NS3 helicase, Cy5-dT15 ssDNA binding fluorescence polarization; stronger effect = higher value; concentration not given here
[3] = compounds altering Cy5-DNA-NS3h complex signal – biochemical, LOPAC1280, artefact control for HCV NS3 helicase inhibitor project (AID 687037); details: Cy5-DNA-NS3h complex fluorescence interference counterscreen
[4] = growth inhibition, single agent or in combination, cell-based, chromothripsis tumors, cisplatin or BGB combos (AID 1671449; in the data active = inhibition above about 80%;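 note: cells exposed for 96 hours; 0% = vehicle DMSO and 100% = killing by high DMSO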); details: LFS_MB_P medulloblastoma cells
[5] = growth inhibition, single agent and combos, cell-based, chromothripsis tumors, cisplatin or BGB combos (AID 1671450; in the data active = inhibition above about 80%;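 note: cells exposed to compound for four days; 0% = vehicle DMSO and 100% = cell killing by high DMSO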); details: HDN33 neuroblastoma cells, stronger effect = higher value
[6] = growth inhibition, single agents and combos, ICB984, cell-based, cisplatin or BGB combos, synergistic combos for chromothripsis tumors (AID 1671451); details: ICB984 medulloblastoma cells, drug combinations, stronger effect = higher value;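 note: cells exposed for 96 hours before readout; 0% = vehicle DMSO and 100% = killing by high DMSO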
[7] = growth inhibition, single agents and combos, LFS_MB_1R, cell-based, cisplatin or BGB combos, synergistic combos for chromothripsis tumors (AID 1671452; in the data active = inhibition above about 80%;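 note: cells exposed for 96 hours before readout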); details: LFS_MB_1R medulloblastoma cells, stronger effect = higher value
[8] = growth inhibition, single agents and combos, HTB85, cell-based, BGB or cisplatin IC20 combos, synergistic combos for chromothripsis tumors (AID 1671453; in the data active = inhibition above about 80%;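 note: cells exposed for 96 hours before readout; 0% = vehicle DMSO and 100% = high DMSO killing control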); details: HTB85 osteosarcoma cells, drug combinations, stronger effect = higher value
[9] = growth inhibition, MDA-MB-436, cell-based, BGB or cisplatin combos, synergistic combos for chromothripsis tumors (AID 1671458); details: MDA-MB-436 breast carcinoma growth inhibition, drug combinations, stronger effect = higher value;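 note: cells exposed for 96 hours; 0% = vehicle DMSO and 100% = killing by high DMSO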
[10] = BT084 cell growth, single and combined drugs, ICGC_MB145, cisplatin and BGB IC40 combos (AID 1671461; in the data active = inhibition above about 80%;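 note: cells exposed to drugs for 96 hours; 0% = vehicle DMSO and 100% = high DMSO full killing control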); details: BT084 medulloblastoma cells, drug combinations, stronger effect = higher value
[11] = RCMB18 cell growth, single agent and combined, cisplatin and BGB IC40 combos (AID 1671462; in the data active = inhibition above about 80%;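 note: cells exposed to compound for four days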); details: RCMB18 medulloblastoma cells, stronger effect = higher value
[12] = CRL1545 cell growth, single agent and combined, cisplatin and BGB IC20 combos (AID 1671464; in the data active = inhibition above about 80%;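 note: cells exposed to compound for 96 hours before readout; 0% = vehicle DMSO and 100% = high DMSO killing control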); details: CRL1545 osteosarcoma cells, stronger effect = higher value
[13] = measured here: combination with BGB IC40, at 0.05 µM
[14] = measured here: with BGB IC20 combination, at 0.5 µM
[15] = measured here: with cisplatin IC20 combination, at 0.5 µM
[16] = measured here: combination with cisplatin, at 0.5 µM

ATP-dependent translocase ABCB1 (Homo sapiens), sequence (P08183 whole entry, looked up): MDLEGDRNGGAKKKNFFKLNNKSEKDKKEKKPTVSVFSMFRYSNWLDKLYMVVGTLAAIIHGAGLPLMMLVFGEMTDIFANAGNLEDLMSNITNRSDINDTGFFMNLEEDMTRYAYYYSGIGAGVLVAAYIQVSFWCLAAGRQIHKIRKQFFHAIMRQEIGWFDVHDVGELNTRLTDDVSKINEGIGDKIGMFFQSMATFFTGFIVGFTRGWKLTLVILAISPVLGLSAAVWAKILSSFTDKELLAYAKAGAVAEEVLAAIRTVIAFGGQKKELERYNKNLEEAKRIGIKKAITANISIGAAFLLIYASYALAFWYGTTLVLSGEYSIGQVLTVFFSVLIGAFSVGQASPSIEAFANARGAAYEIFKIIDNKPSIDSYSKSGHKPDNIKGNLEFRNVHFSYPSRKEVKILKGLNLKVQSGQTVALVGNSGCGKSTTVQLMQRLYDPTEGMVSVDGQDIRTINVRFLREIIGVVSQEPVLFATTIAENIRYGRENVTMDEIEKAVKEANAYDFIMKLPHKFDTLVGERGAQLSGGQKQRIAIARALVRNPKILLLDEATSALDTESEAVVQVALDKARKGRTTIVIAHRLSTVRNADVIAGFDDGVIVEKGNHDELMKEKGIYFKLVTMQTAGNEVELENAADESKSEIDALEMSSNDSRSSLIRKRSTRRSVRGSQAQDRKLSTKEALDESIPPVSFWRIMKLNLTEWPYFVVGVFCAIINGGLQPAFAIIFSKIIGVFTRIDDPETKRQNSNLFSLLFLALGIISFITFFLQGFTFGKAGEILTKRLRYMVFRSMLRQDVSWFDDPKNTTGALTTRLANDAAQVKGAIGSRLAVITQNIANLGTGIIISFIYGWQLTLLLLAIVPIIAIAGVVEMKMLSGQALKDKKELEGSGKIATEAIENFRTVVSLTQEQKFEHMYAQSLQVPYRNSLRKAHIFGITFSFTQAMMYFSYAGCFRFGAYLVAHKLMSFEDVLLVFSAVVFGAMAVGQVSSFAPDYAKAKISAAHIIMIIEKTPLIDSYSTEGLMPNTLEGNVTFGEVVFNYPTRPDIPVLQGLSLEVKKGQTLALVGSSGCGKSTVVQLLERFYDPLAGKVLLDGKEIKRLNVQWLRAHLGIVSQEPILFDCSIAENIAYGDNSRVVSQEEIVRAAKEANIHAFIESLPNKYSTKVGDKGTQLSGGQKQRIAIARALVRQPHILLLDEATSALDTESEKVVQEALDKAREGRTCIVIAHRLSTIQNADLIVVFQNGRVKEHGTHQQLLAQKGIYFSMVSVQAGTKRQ

Compound: COc1cc2c(cc1OC)-c1cc3ccc(OC)c(OC)c3c[n+]1CC2
- fluorescence slope change [1]: 29.3% (inactive)

Compound: COC(=O)[C@H]1[C@H]2C[C@H]3c4[nH]c5ccccc5c4CCN3C[C@H]2CC[C@@H]1O
- inhibition [2]: 0% (inactive)
- fluorescence ratio (interference) [3]: 1 (inactive)

Compound: COc1c2ccoc2cc2oc(=O)ccc12
- inhibition ([4]; at 0.5 µM, stronger effect = higher value): -22.9% (inactive)
- inhibition ([4]; measured here: combination with BGB IC20, at 0.005 µM): -15%
- inhibition ([4]; measured here: combination with BGB IC40, at 0.005 µM): -30%
- inhibition [4, 13]: 3.17%
- inhibition ([4]; measured here: combination with cisplatin, at 0.5 µM, stronger effect = higher value): -36.3%
- inhibition ([4]; measured here: combination with cisplatin, at 5 µM, stronger effect = higher value): -26.9%
- inhibition ([5]; BGB combo, at 5 µM): -4.43%
- inhibition ([5]; at 0.5 µM): -1.51% (inactive)
- inhibition ([5]; cisplatin combo, at 5 µM): -17.2%
- inhibition [5, 14]: 5%
- inhibition [5, 15]: 1.07%
- inhibition ([5]; single agent, at 5 µM): -13.4%
- inhibition ([6]; BGB IC20 combo, at 0.005 µM): -7.99%
- inhibition ([6]; BGB IC40 combo, at 0.005 µM): -11.7%
- inhibition ([6]; BGB IC40 combo, at 0.05 µM): -24.6%
- inhibition ([6]; at 0.5 µM): -24.1% (inactive)
- inhibition ([6]; cisplatin combo, at 0.05 µM): -24.6%
- inhibition ([6]; cisplatin combo, at 0.5 µM): -26.9%
- inhibition ([6]; cisplatin combo, at 5 µM): -4.96%
- inhibition ([6]; measured here: 5 uM single agent, at 5 µM): -16.8%
- inhibition ([7]; at 0.5 µM): -1.71% (inactive)
- inhibition [7, 13]: -39.8%
- inhibition [7, 16]: -31.5%
- inhibition ([7]; measured here: combination with cisplatin, at 5 µM): 0.408%
- inhibition ([8]; at 0.5 µM): -23.4% (inactive)
- inhibition ([8]; measured here: with BGB IC20, at 0.5 µM): -60.7%
- inhibition ([8]; measured here: with BGB IC20, at 5 µM): -19.3%
- inhibition ([8]; measured here: with cisplatin IC20, at 0.5 µM): -7.94%
- inhibition ([8]; measured here: with cisplatin IC20, at 5 µM): 10.7%
- inhibition ([8]; single agent, at 5 µM): -6.82%
- inhibition ([9]; at 0.5 µM): -22.2% (inactive)
- inhibition ([9]; measured here: BGB combination, at 0.5 µM): -22.9%
- inhibition ([9]; measured here: BGB combination, at 5 µM): -18.9%
- inhibition ([9]; measured here: cisplatin combination, at 0.5 µM): -40%
- inhibition ([9]; measured here: cisplatin combination, at 5 µM): -24.1%
- inhibition ([10]; at 0.5 µM): -16.4% (inactive)
- inhibition ([10]; cisplatin combination, at 0.5 µM): -9.55%
- inhibition ([10]; cisplatin combination, at 5 µM): -48%
- inhibition ([10]; measured here: BGB IC40 combination 0.05 uM, at 0.05 µM): -9.91%
- inhibition ([10]; single agent, at 5 µM): -11.1%
- inhibition ([11]; at 0.5 µM): -11% (inactive)
- inhibition ([11]; cisplatin combo, at 5 µM): 17.9%
- inhibition ([11]; measured here: BGB IC40 combination, at 0.05 µM): -6.4%
- inhibition [11, 16]: -1.6%
- inhibition ([11]; single agent, at 5 µM): -15.2%
- inhibition ([12]; at 0.5 µM): -17.9% (inactive)
- inhibition [12, 14]: -18.6%
- inhibition [12, 15]: -17.5%
- inhibition ([12]; single agent, at 0.05 µM): -2.38%
- inhibition ([12]; single agent, at 5 µM): 22.5%

Compound: NCCCS(=O)(=O)O
- inhibition [2]: -1% (inactive)
- fluorescence ratio (interference) [3]: 1 (inactive)

Compound: Oc1cc(O)c2c(c1)O[C@H](c1ccc(O)c(O)c1)[C@@H](O)C2
- fluorescence slope change [1]: 16.4% (inactive)
- inhibition [2]: 0% (inactive)
- fluorescence ratio (interference) [3]: 1 (inactive)

Compound: NCCCCN=C(N)N
- fluorescence slope change [1]: 53.1% (active)
- inhibition [2]: 1% (inactive)
- fluorescence ratio (interference) [3]: 1 (inactive)

Compound: O=C1OC(=O)C2C3CCC(O3)C12 (stereo not given)
- inhibition [2]: -2% (inactive)
- fluorescence ratio (interference) [3]: 1 (inactive)

Compound: CN1CCc2c(c3ccccc3n2Cc2ccccc2)C1
- fluorescence slope change [1]: 70.9% (active)

Compound: NC(N)=NC(=O)c1nc(Cl)c(N2CCCCCC2)nc1N
- inhibition [2]: -5% (inactive)
- fluorescence ratio (interference) [3]: 0.9 (inactive)

Compound: NCCCCC(=O)O
- inhibition [2]: -1% (inactive)
- fluorescence ratio (interference) [3]: 0.9 (inactive)

Compound: NCCCCN
- inhibition [2]: -3% (inactive)
- fluorescence ratio (interference) [3]: 0.9 (inactive)

Compound: N[C@@H](Cc1cc(I)c(Oc2ccc(O)c(I)c2)c(I)c1)C(=O)O
- fluorescence slope change [1]: 18.7% (inactive)

Compound: CC(C(=O)O)c1ccc(N2Cc3ccccc3C2=O)cc1 (stereo not given)
- fluorescence slope change [1]: 85.5% (active)

Compound: CN(C)CCOC(c1ccccc1)c1ccccc1 (tested in a mixture with another compound)
- fluorescence slope change [1]: 130% (active)

Compound: O=C(O)c1cc2cc(F)ccc2[nH]1
- inhibition [2]: -2% (inactive)
- fluorescence ratio (interference) [3]: 1 (inactive)

Compound: Cn1c(=O)[nH]c2ncn(C)c2c1=O
- inhibition [2]: -3% (inactive)
- fluorescence ratio (interference) [3]: 1 (inactive)

Compound: CC(CN(C)C)CN1c2ccccc2Sc2ccccc21 (stereo not given)
- fluorescence slope change [1]: 102% (active)

Compound: Cc1cc(C(C)(C)CC(C)(C)C)ccc1OCCOCC[N+](C)(C)Cc1ccccc1
- fluorescence slope change [1]: 152% (active)

Compound: NCCSSCCN
- inhibition [2]: -2% (inactive)
- fluorescence ratio (interference) [3]: 1 (inactive)

Compound: NC(=O)CC[C@H](N)C(=O)O
- inhibition [2]: -3% (inactive)
- fluorescence ratio (interference) [3]: 1 (inactive)

Compound: CN[C@H](CC(=O)O)C(=O)O
- inhibition [2]: -2% (inactive)
- fluorescence ratio (interference) [3]: 1 (inactive)

Compound: NC(N)=NCCCCN=C(N)N
- fluorescence slope change [1]: 59.6% (active)
- inhibition [2]: -3% (inactive)
- fluorescence ratio (interference) [3]: 1 (inactive)

Compound: CN1CCc2cccc3c2C1Cc1ccc(O)c(O)c1-3 (stereo not given)
- inhibition [2]: -6% (inactive)
- fluorescence ratio (interference) [3]: 1 (inactive)

Compound: Cn1c(=O)c2[nH]c(C3CCCC3)nc2n(C)c1=O
- inhibition [2]: -1% (inactive)
- fluorescence ratio (interference) [3]: 1 (inactive)

Compound: CC(C)Cn1c(=O)n(C)c(=O)c2[nH]cnc21
- inhibition [2]: -1% (inactive)
- fluorescence ratio (interference) [3]: 0.9 (inactive)

Compound: COc1ccc([C@@H]2CC(=O)c3c(O)cc(O)cc3O2)cc1O
- fluorescence slope change [1]: 5.5% (inactive)

Compound: CCCCN1CCCCC1C(=O)Nc1c(C)cccc1C (stereo not given)
- fluorescence slope change [1]: -6% (inactive)

Compound: CN(C)CCC(c1ccc(Br)cc1)c1ccccn1 (stereo not given)
- fluorescence slope change [1]: 54.4% (active)
- inhibition [2]: 0% (inactive)
- fluorescence ratio (interference) [3]: 0.9 (inactive)

Compound: CC(C(=O)O)c1cccc(Oc2ccccc2)c1 (stereo not given)
- fluorescence slope change [1]: 22.2% (inactive)
